The panel holds about 79,000 compounds, 15% with a hit somewhere; the sample as a whole holds those more often. A number with no mark means an inactive call. Cut-off read from the data, not from the text of the source: active = growth inhibition above about 70%; inactive = the rest.
Assay: NCI Yeast Anticancer Drug Screen. Data for the bub3 strain (AID 167)
Details: S. cerevisiae bub3 mutant strain, at 50.0 µM, stronger effect = higher value
Procedure, shortened: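 Yeast carrying a defined mutation is treated with each compound, and growth is compared with that of vehicle-exposed cells to give inhibition.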

Row | SMILES | growth inhibition [%]
1 | O=S(=O)(Oc1ccc(OS(=O)(=O)c2ccccc2)cc1)c1ccccc1 | 12.5
2 | Nc1cccc2c1C(=O)OC2=O | -3.45
3 | CCC(C(=O)c1ccccc1)c1cccc2c1N(C(C)=O)CC2 (stereo unspecified) | 11.2
4 | COc1ccc(OC)c(NC(=O)c2ccc(Cl)c(Cl)c2)c1 | 13.6
5 | CCCCCCCCCCCCCCCCS(=O)(=O)N/N=c1\cc(-c2ccccc2Cl)c2ccccc2n1C | -11.1
6 | C=CC1CC(NC(=O)OC)C(=O)O1 (stereo unspecified) | 14.3
7 | CC1(C)C(CC(=O)O)CC1C(=O)O (stereo unspecified) | -34.6
8 | Cc1cc(N)ccc1N=Nc1ccc(S(=O)(=O)CCOS(=O)(=O)O)cc1 | -37.1
9 | Oc1ccc(C2SCc3nc4ccccc4n32)cc1 (stereo unspecified) | -45.1
10 | C/C(N)=C\c1nc(=O)ccs1 | 5.2
11 | C#[N+]CCOP(=O)(OCC1OC(n2cc(C)c(=O)[nH]c2=O)CC1N=[N+]=[N-])O[C@H]1CC[C@@]2(C)C(=CC[C@H]3[C@@H]4CC[C@H](C(C)/C=C/C(CC)C(C)C)[C@@]4(C)CC[C@@H]32)C1 (stereo partly specified) | 7.5
12 | O=C(O)c1ccc(O)cc1 | 1.7
13 | O=C1c2cccc3c([N+](=O)[O-])ccc(c23)C(=O)N1CC1CCCO1 (stereo unspecified) | 51.8
14 | COC(=O)C(C(C)C(C)[N+](=O)[O-])=P(c1ccccc1)(c1ccccc1)c1ccccc1 (stereo unspecified) | -4.95
15 | CC(=O)OC(C)C1CCCC1OC(C)=O (stereo unspecified) | -15.1
16 | O=Cc1ccnc2c(Cl)cccc12 | 6.3

Source: PubChem BioAssay (NCI)
